# Data: PubChem BioAssay
# Calls of active or inactive are those of the source. Unless noted, the rule behind the calls is not given here.
# Key:
# [1] = test system: Wnt5a (protein binding on small-molecule microarray); assay: Wnt5a binders on small-molecule microarray, primary screen, biophysical, 635/667 nm fluorescence (AID 1142); settings: 635 nm fluorescence, higher = more signal;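 note: fluorescence read at 667 nm with signal to noise per printed feature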
# [2] = cell viability in Huh7 cells, primary screen, cytotoxicity control for HCV replication inhibitor project, CellTiter-Glo luminescence, basal, 48 h (AID 1143); settings: Huh7 HCV replicon, higher = more signal, called active from +8 up or from −8 down;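 note: Huh7 hepatoma cells carrying a hepatitis C replication reporter with no stimulus; test concentration not given here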
# [3] = P. aeruginosa biofilm formation inhibitors, primary screen, PAO1 strain, BacTiter-Glo luminescence, LB-PBS (AID 1144); settings: 12 h, higher = more signal
# [4] = CREB reporter modulators without forskolin, primary screen, cell-based, PC12, CRE-LacZ reporter, unstimulated (AID 1145); settings: no forskolin, luminescence, 4.5 h, higher = more signal, called active from +8 up or from −8 down
# [5] = CREB reporter modulators under forskolin, primary screen, cell-based, PC12, CRE-LacZ reporter, forskolin-stimulated (AID 1146); settings: luminescence, 4.5 h, higher = more signal, called active from +8 up or from −8 down;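 note: PC12 cells with 6xCRE LacZ reporter stimulated by forskolin 10 µM; beta-galactosidase reporter signal reflecting CREB driven transcription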
# [6] = biological target: Streptavidin (Streptomyces avidinii) (UniProt P22629); assay: streptavidin binders on small-molecule microarray, primary screen, artefact control for SMM compound annotation, biophysical, 635/667 nm fluorescence (AID 1147); settings: streptavidin binding, higher = more signal;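 note: signal reflects streptavidin binding to arrayed compounds as a control protein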
# Sequence of Streptavidin (Streptomyces avidinii) (P22629 whole entry, looked up): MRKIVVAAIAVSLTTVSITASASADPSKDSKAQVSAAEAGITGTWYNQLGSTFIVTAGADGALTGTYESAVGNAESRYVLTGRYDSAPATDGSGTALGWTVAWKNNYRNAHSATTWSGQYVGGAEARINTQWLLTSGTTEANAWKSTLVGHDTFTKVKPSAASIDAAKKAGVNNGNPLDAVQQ
# [7] = small-molecule binders of probe aInhba, primary screen, biochemical, small-molecule microarray, 635/667 nm fluorescence (AID 1148); settings: higher = more signal;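 note: score merges 667nm spot fluorescence with signal-to-noise for antibody binding to printed compounds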
# Torsin-1A (Homo sapiens) [8] = biological target: Torsin-1A (Homo sapiens) (UniProt O14656); assay: torsin A binders from cell lysate, primary screen, small-molecule microarray, wild-type, 635/667 nm (AID 1149); settings: COS7 hTOR1A-WT lysate, 635 nm fluorescence, higher = more signal
# Sequence of Torsin-1A (Homo sapiens) (O14656 whole entry, looked up): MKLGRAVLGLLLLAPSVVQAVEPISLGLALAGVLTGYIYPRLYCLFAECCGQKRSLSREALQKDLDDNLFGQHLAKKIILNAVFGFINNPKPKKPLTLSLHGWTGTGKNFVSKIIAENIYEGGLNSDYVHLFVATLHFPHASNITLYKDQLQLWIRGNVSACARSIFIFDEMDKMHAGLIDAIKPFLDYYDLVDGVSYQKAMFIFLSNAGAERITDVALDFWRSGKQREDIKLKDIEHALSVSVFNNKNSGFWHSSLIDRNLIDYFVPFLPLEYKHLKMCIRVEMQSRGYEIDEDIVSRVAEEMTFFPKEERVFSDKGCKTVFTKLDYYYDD
# Torsin-1A (Homo sapiens) [9] = biological target: Torsin-1A (Homo sapiens) (UniProt O14656); assay: small-molecule binders of mutant TOR1A in lysate, primary screen, cell lysate, small-molecule microarray, COS7 lysate, 635/667 nm fluorescence (AID 1150); settings: COS7 hTOR1A mutant lysate, 635 nm fluorescence, higher = more signal;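 note: score pools 667 nm emission and signal to noise measuring lysate protein binding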
# [10] = test system: Sonic hedgehog protein (Shh); assay: small-molecule binders of Shh protein, primary screen, biochemical, small-molecule microarray, 635/667 nm fluorescence (AID 1151); settings: small-molecule microarray binding, 635 nm fluorescence; higher = more signal;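 note: Shh protein binding to compounds spotted on small-molecule microarray slides; score combines spot fluorescence intensity with signal-to-noise across triplicate slides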
# [11] = E. coli DRC41 culture turbidity changes, primary screen, E. coli filamentation inducer project, strain DRC41, OD650, 48 h (AID 1152);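 note: E. coli MC1000 strain DRC41 lacking acrAB efflux pump and sulA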; settings: E. coli DRC41 (acrAB sulA), higher = more signal, called active from +8 up or from −8 down
# [12] = small-molecule binders of probe aLefty1, primary screen, biochemical, small-molecule microarray, 635/667 nm fluorescence (AID 1153); settings: higher = more signal;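 note: score merges spot fluorescence with signal-to-noise ratio from the scanned slide images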
# [13] = PSAC antagonists in infected red cells, primary screen, cell-based, P. falciparum Indochina, OD700, 1 h (AID 1154); settings: P. falciparum Indochina infected RBC osmotic lysis, higher = more signal, called active from +8 up or from −8 down
# [14] = PSAC antagonists in infected red cells, primary screen, cell-based, P. falciparum Indochina, OD700, 2 h (AID 1155);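 note: lysis reports solute entry through the parasite surface anion channel PSAC; channel blockers reduce lysis of infected cells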; settings: P. falciparum Indochina infected erythrocytes, osmotic lysis OD700; higher = more signal, called active from +8 up or from −8 down
# [15] = osmotic lysis modulators in infected erythrocytes, primary screen, PSAC antagonist project, cell-based, P. falciparum Indochina, OD700, 3 h (AID 1156); settings: higher = more signal, called active from +8 up or from −8 down
# [16] = PSAC antagonists in infected red cells, primary screen, cell-based, P. falciparum Indochina, OD700, 18 h (AID 1157); settings: P. falciparum Indochina infected erythrocytes, osmotic lysis OD700, 18 h; higher = more signal, called active from +8 up or from −8 down
# [17] = modulators of S6 phosphorylation in cells, primary screen, cell-based, A549, cytoblot, luminescence, serum-stimulated (AID 1158); settings: A549 phospho-S6 cytoblot, 5 h, higher = more signal;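 note: serum-stimulated A549 lung adenocarcinoma cells; signal is phosphorylated S6 detected by cytoblot immunostaining with HRP secondary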
# [18] = biological target: NADPH oxidase 2 (Homo sapiens) (UniProt P04839); assay: NOX2-dependent H2O2 signal modulators, primary screen, NOX inhibitor project, cell-based, HEK293-NOX2, PMA-stimulated, Amplex Red fluorescence (AID 1159); settings: 45 min, higher = more signal, called active from +8 up or from −8 down; note: test concentration not given here
# Sequence of NADPH oxidase 2 (Homo sapiens) (P04839 whole entry, looked up): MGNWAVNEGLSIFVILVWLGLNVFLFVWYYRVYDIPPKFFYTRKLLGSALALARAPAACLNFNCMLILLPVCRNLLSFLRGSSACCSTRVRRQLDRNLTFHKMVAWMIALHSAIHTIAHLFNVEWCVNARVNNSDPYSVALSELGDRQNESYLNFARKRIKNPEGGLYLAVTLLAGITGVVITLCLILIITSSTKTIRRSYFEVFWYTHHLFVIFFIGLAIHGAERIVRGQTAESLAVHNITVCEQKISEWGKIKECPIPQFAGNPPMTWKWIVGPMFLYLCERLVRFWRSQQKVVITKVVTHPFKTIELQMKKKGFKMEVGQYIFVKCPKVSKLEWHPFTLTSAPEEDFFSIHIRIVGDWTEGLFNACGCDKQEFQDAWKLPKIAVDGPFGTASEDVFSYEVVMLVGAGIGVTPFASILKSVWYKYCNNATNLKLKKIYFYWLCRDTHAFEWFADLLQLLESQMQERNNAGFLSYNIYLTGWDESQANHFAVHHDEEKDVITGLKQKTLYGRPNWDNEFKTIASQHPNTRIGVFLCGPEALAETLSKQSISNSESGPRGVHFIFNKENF
# [19] = biological target: NADPH oxidase 4 (Homo sapiens) (UniProt Q9NPH5); assay: NOX4-dependent H2O2 signal modulators, primary screen, NOX inhibitor project, cell-based, HEK293-NOX4, tetracycline-induced, Amplex Red fluorescence (AID 1160); settings: 45 min, higher = more signal, called active from +8 up or from −8 down
# Sequence of NADPH oxidase 4 (Homo sapiens) (Q9NPH5 whole entry, looked up): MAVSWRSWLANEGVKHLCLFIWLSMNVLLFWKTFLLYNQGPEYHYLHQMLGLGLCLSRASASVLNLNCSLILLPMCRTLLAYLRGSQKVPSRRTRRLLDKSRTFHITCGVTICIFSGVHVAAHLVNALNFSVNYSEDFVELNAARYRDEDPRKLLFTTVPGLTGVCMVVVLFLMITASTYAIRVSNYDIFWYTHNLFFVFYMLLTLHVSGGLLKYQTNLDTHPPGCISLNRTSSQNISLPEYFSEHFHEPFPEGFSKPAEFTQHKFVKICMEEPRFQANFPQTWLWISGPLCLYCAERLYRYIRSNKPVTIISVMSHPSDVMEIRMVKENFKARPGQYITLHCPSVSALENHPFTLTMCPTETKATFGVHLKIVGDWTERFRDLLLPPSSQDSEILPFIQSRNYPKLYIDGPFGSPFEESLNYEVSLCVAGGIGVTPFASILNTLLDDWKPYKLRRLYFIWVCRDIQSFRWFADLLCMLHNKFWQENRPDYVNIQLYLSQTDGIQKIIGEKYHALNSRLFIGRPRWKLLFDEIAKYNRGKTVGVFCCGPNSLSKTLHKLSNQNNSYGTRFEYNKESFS
# [20] = biological target: NADPH oxidase 5 (Homo sapiens) (UniProt Q96PH1); assay: NOX5-dependent H2O2 signal modulators, primary screen, NOX inhibitor project, cell-based, HEK293-NOX5, Amplex Red fluorescence (AID 1161); settings: HEK293-NOX5, ionomycin, 45 min, higher = more signal
# Sequence of NADPH oxidase 5 (Homo sapiens) (Q96PH1 whole entry, looked up): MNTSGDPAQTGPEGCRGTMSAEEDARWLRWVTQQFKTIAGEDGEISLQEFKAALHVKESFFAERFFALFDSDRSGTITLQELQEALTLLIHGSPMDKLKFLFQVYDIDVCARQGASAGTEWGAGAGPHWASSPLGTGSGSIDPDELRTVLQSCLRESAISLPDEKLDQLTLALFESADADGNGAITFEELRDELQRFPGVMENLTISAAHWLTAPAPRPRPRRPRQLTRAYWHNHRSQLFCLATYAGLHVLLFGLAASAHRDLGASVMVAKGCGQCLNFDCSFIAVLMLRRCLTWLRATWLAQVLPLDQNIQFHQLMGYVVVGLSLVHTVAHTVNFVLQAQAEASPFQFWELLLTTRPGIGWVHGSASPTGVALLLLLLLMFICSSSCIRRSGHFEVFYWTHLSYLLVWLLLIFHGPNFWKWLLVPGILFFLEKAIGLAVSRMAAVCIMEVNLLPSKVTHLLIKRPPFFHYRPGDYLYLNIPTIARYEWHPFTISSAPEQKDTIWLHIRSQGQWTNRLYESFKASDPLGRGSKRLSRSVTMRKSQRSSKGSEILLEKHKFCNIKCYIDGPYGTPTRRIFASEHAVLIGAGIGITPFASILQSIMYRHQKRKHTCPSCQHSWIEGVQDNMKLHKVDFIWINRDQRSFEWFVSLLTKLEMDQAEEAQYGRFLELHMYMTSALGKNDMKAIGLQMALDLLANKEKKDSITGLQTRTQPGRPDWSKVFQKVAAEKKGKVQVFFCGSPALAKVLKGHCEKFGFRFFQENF
SMILES,composite z-score [1],z-score [2],z-score [3],z-score [4],z-score [5],composite z-score [6],composite z-score [7],composite z-score (Torsin-1A (Homo sapiens) [8]),composite z-score (Torsin-1A (Homo sapiens) [9]),composite z-score [10],z-score [11],composite z-score [12],z-score [13],z-score [14],z-score [15],z-score [16],z-score [17],z-score [18],z-score [19],z-score [20]
[N-]=[N+]=NCc1ccccc1[C@H]1OC(c2ccc(OCCCO)cc2)=N[C@@]1(Cc1ccccc1N=[N+]=[N-])C(=O)NCCN1CCOCC1,0.853,-2.28 (inactive),0.28 (inactive),0.162 (inactive),-0.542 (inactive),1.37,0.0657,-0.161,1.04,0.271,0.0417 (inactive),0.194,24.7 (active),16.2 (active),1.7 (inactive),1.85 (inactive),-0.0338,-0.753 (inactive),-0.358 (inactive),1.41
COCCCNC(=O)[C@@]1(Cc2ccccc2)COC(c2ccc(OCCCO)cc2)=N1,0.788,-1.02 (inactive),0.211 (inactive),-0.0808 (inactive),0.347 (inactive),-0.207,0.263,0.673,0.878,-0.795,1.76 (inactive),1.1,22 (active),4.97 (inactive),1.12 (inactive),1.04 (inactive),-0.194,-1.25 (inactive),1.05 (inactive),-0.909
CCOC(=O)C[C@H]1[C@H](OC(=O)Cc2ccc3c(c2)OCO3)[C@@H](NC(=O)c2ccccc2)c2cc(OCCCO)ccc2N1C(=O)c1ccc2ccccc2n1,-0.112,-0.629 (inactive),0.581 (inactive),11 (active),-0.981 (inactive),0.965,-0.0418,0.0426,1.19,0.844,2.15 (inactive),0.031,6.69 (inactive),-0.0918 (inactive),-1.04 (inactive),-1.23 (inactive),0.873,-0.357 (inactive),1.16 (inactive),0.27
CCCCC(CC)C(O)C1C=CC2C(=O)NC(=O)C2N1Nc1ccccn1 (stereo not given),-0.129,0.683 (inactive),-1.03 (inactive),-0.322 (inactive),-0.634 (inactive),0.91,-0.0405,0.312,0.624,-0.0493,-0.757 (inactive),-0.0754,1.68 (inactive),0.648 (inactive),0.186 (inactive),0.408 (inactive),-0.606,0.201 (inactive),-3.35 (inactive),-2.14
